TDP1 cell CPT = growth inhibition of DT40 Tdp1-/-;hTDP1 cells with camptothecin (screen for TDP1 inhibitors); chicken DT40 Tdp1-/-;hTDP1 cells + 20 nM CPT, ATP luminescence, 48 h; Potency, µM (doses to about 46.2 µM), without a hit: top-dose activity change, negative = growth inhibition, hits mostly inhibitors; 420,000 tested, 12% active; AID 686979; further: nearly all actives have a fitted effect of over 55% in size
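Chicken DT40 Tdp1-/- cells complemented with human TDP1, 400 cells/well, exposed to compounds plus 20 nM camptothecin for at least 48 h at 37 C; viability read as ATP content by CellTiter-Glo luminescence.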
VDR inhibitor = vitamin D3 receptor (human) inhibition. P11473. VDR-SRC2-3 peptide fluorescence polarization, 2 h. Potency, µM, inactives show max response, negative = inhibition, hits mostly inhibitors. 400,000 tested, 0.93% active. AID 504847
Target sequence (P11473 whole entry, looked up): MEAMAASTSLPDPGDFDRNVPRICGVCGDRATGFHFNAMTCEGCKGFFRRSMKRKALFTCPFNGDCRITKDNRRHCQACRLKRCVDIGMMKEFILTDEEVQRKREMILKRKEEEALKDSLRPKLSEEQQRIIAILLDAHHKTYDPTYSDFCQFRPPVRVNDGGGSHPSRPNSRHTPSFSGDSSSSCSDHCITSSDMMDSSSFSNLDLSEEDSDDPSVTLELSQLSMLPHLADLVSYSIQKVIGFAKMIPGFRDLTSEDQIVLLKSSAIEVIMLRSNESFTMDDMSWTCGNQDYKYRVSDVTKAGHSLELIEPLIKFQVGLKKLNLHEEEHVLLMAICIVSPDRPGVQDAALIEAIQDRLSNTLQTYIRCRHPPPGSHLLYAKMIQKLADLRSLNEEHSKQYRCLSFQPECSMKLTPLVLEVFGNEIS
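Compounds are added to VDR with labelled SRC2-3 coactivator peptide and held 2 h at room temperature. Inhibition of the VDR–peptide interaction is then read as a change in fluorescence polarization.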
DT40 TDP1 no CPT = qHTS for Inhibitors of human tyrosyl-DNA phosphodiesterase 1 (TDP1): qHTS in cells in absence of CPT | DT40 Tdp1-/- hTDP1 cells, no CPT, ATP luminescence, 48 h | Potency, µM (series often up to 46.2 µM), for inactives: at the highest dose activity change, negative = growth inhibition, actives largely listed as inhibitors | 420,000 tested, 15% active | AID 686978, 2013; further: nearly all actives have a fitted effect of over 55% in size
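DT40 Tdp1-/-;hTDP1 cells, no CPT (DMSO vehicle only), 400 cells/well; compounds pin-transferred; ≥48 hr, 37 °C; CellTiter-Glo 30 min RT dark, luminescence read.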
GCN5L2 inh = inhibitors of human GCN5L2 histone acetyltransferase; Q92830; GCN5L2 HAT assay, ThioGlo1 CoA-SH fluorescence; Potency, µM (doses to about 58.9 µM), inactives show at the top dose activity change, negative = inhibition, hits mostly inhibitors; 390,000 tested, 0.21% active; AID 504327
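GCN5L2 (20 nM) in 50mM HEPES pH 7.5, 0.1mM EDTA, 0.01% Tween-20 preincubated 15 min with compounds at room temperature. Reaction started with H3(1-25) 75uM, acetyl-CoA 70uM, ThioGlo1 50uM; CoA-thiol fluorescence (Ex340/Em540) read at 0 and 20 min.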
PLK1 PBD inh = blocks phosphopeptide binding to human PLK1 polo-box domain; P53350; Potency, µM, for inactives: max response, negative = inhibition, hits mostly inhibitors; 360,000 tested, 2.8% active; Plk1 PBD binding of FITC phosphopeptide, fluorescence polarization; further: series mostly up to about 57 µM; nearly all actives have a fitted effect of over 65% in size
TDP1 inh = blocks human tyrosyl-DNA phosphodiesterase 1; recombinant TDP1, AlphaScreen DNA substrate cleavage; 350,000 tested, 0.28% active; Potency, µM (doses to about 130 µM), inactives show at the top dose activity change, negative = inhibition, most hits filed as inhibitors; Q9NUW8; further: nearly all actives have a fitted effect of over 40% in size
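Steps: enzyme plus compound, 15 min RT; add biotin/phosphotyrosine-FITC oligonucleotide (15 nM final), react 5 min; add donor/acceptor beads (10 ug/ml final), 10 min; read AlphaScreen. Tdp1 at 1 nM final.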
Active calls of the source: *; ? = inconclusive; nt = not tested or not shown; ! = repeats disagree; [ ] = dose if it differs, or a comment. Most compounds without a hit are left out; they make up all but 18% or so of the library. The call rests on the fitted dose curve; in most records, active means well fitted curve in the direction sought with a large enough effect; inconclusive means small, poorly fitted or top-dose-only effect, or another doubt; inactive means no such curve, though single readings can be large; an effect the other way counts as inactive or inconclusive. On the % scale 0 is the no-effect control and ±100 the full control effect; potency means the concentration at half of the fitted maximal effect.

SMILES	TDP1 cell CPT	VDR inhibitor	DT40 TDP1 no CPT	GCN5L2 inh	PLK1 PBD inh	TDP1 inh
O=C1CCCC/C=C\C[C@H](CC(=O)N(CCO)Cc2ccccc2)C(=O)N[C@@H](Cc2ccccc2)CO1	?	-6%	?	0%	-1%	2%
O=C1CSC(c2ccc(F)c(F)c2)N1c1ccccc1F (stereo not given)	-4%	-21%	9%	-19%	-20%	nt
O=[N+]([O-])c1ccc(/C=N/Nc2ncc(Br)cn2)cc1	-4%	-11%	-11%	-10%	-7%	50µM*
Cn1ccnc1SCC(=O)NC1CCCCC1	1%	19%	9%	-7%	-4%	6%
O=C(Nc1ccccc1N1CCN(C(=O)c2ccc(Cl)cc2)CC1)c1cccc(F)c1	?	7%	?	-4%	-18%	0%
CCOc1ccc(C(C(=O)NCC2CCCO2)N(Cc2cccs2)C(=O)c2snc(C(N)=O)c2N)cc1 (stereo not given)	23µM*	3%	9.2µM*	-5%	-4%	6%
O=C(c1ccc2c(=O)n(CCc3ccccc3)c(=O)[nH]c2c1)N1CCN(c2ccc(Cl)cc2)CC1	16µM*	-10%	18µM*	0%	nt	3%
C=C1CCN(C(CC(C)C)C(=O)Nc2ccc(OC)cc2)S(=O)(=O)c2ccccc21 (stereo not given)	nt	-11%	nt	nt	nt	6%
Cc1ccccc1Cn1c(CN2CCC(C(=O)NCc3ccc(Cl)cc3)CC2)cc2ccccc21	?	16%	?	-5%	nt	4%
CN1C(=O)c2ccccc2Sc2ccc(NC(=O)N3CCCC3)cc21	?	-6%	?	-4%	1%	0%
CCOC(=O)c1cccc(NC(=O)N2Cc3ccccc3Oc3ncccc32)c1	-1%	12%	-9%	-2%	nt	5%
Cc1cc2nc(N3CCCN(Cc4cccn4-c4ncccn4)CC3)nc(C)c2cc1C	-14%[9.04 µM]	nt	16µM*	nt	nt	nt
C=CCC[C@@H](Cc1ccc(F)cc1)C(=O)OC[C@H](Cc1c[nH]c2ccccc12)NC(=O)[C@H](CC=C)CC(=O)N(CCO)Cc1ccccc1	15µM*	-6%	21µM*	-21%	-12%	4%
CSc1oc(-c2ccccc2)nc1S(=O)(=O)c1ccc(F)cc1	-22%	20%	-19%	-9%	-18%	-4%
C/C(=N\Nc1ccc(S(=O)(=O)N2CCCCC2)cn1)c1cccc(Br)c1	?	6%	3.3µM*	-9%	0%	1%
Cc1ccc(S(=O)(=O)N2CCN(c3ccnc4cc(Cl)ccc34)CC2)cc1	23µM*	-2%	23µM*	-28%	5%	3%
COc1cccc(C(=O)/C=C/c2ccc(SC)cc2)c1	?	?	?	-8%	-3%	-2%
CCC(Oc1ccccc1)C(=O)Nc1cc(-c2cccc(C)c2)nn1-c1ccccc1 (stereo not given)	-25%	11%	-7%	2%	nt	3%
COc1ccc(CNc2cccnc2Cl)cc1	2%	nt	-35%	nt	-11%	nt
CCn1c(CNC(=O)COc2ccc(C(C)C)cc2)nnc1SCC(=O)Nc1ccccc1C(C)C	16µM*	9%	16µM*	4%	-3%	2%
CCOC(=O)[C@]12CCCC=C1N(CCc1ccc(OC)c(OC)c1)C(=O)[C@H](CC(=O)N1CCCC1)C2	12µM*	nt	9.2µM*	nt	-2%	nt
O=C1c2ccccc2NC(c2ccc3c(c2)OCO3)N1Cc1ccco1 (stereo not given)	?	?	?	nt	nt	2%
COc1cc(CO)ccc1OCc1ccc(Cl)nc1	7%	-9%	14%	-2%	-4%	nt
CCCn1c(N)c(N(CCOC)C(=O)CSc2c(Cl)cccc2Cl)c(=O)[nH]c1=O	-11%	6%	19%	1%	-25%	0%
O=C(NCC1CCCO1)C1CCCN(Cc2cnn(-c3ccccc3)c2-n2cccc2)C1 (stereo not given)	-16%	17%	?	-21%	-12%	-2%
SMILES	TDP1 cell CPT	VDR inhibitor	DT40 TDP1 no CPT	GCN5L2 inh	PLK1 PBD inh	TDP1 inh
CCOc1ccccc1NC(=O)c1nn(-c2ccc(C)cc2)c(=O)n(C)c1=O	-25%	2%	-14%	-7%	nt	2%
COc1ccc(/C=C/C(=O)N2CCN(c3ccccn3)CC2)c2ccccc12	?	-2%	26µM*	-25%	-14%	6%
COc1ccccc1NC(=O)COC(=O)c1cc2ccccc2cc1O	-22%	-9%	0%	2%	-7%	0%
O=C(O)c1ccccc1-c1ccccc1C(=O)NCc1cccc(C(F)(F)F)c1	2%	11%	-5%	?	-29%	-5%
O=c1cc(O)c2sc(Nc3ccc(F)c(Cl)c3)nc2[nH]1	3.3µM*	?	3.7µM*	?	-4%	5%
CC1(C)CC(=Cc2ccccc2[N+](=O)[O-])C(=O)c2ccccc21	-30%	nt	16µM*	nt	-3%	nt
COc1ccc(OC)c(NC(=O)C2(C)CCN2Cc2cccc(OC)c2OC)c1 (stereo not given)	?	nt	15µM*	nt	-1%	nt
O=C(OCC(=O)N1CCCC1=O)c1nc(Cl)c(Cl)c(Cl)c1Cl	-6%	-8%	3%	-9%	-10%	45µM*
CC(C)Cn1c2c(c(O)c(C(=O)Nc3nccs3)c1=O)CCCC2	16µM*	-9%	?	-10%	-26%	2%
CC(C)Oc1ccc(C(=O)NCCCNC(=O)c2ccccn2)cc1	-10%	-25%	-31%	-8%	-18%	-2%[0.0935 µM]
Cc1ccccc1Nc1c(-c2cccnc2)nc2ccc(Cl)cn12	12µM*	-19%	?	-2%	nt	-9%[12.3 µM]
COC(=O)COc1ccc(C(C2C(=O)CC(C)(C)CC2=O)C2C(=O)CC(C)(C)CC2=O)cc1	-4%	50µM*	13%	0%	?	nt
CCCCC[C@]12Cc3ccccc3C(O1)C1=C(CC(C)(C)CC1=O)O2	nt	nt	nt	-3%[12.7 µM]	nt	nt
COc1cc(OC)c(C2SCCN2S(=O)(=O)c2ccc(F)cc2)cc1OC (stereo not given)	13µM*	-10%	15µM*	-1%	-11%	7%
COc1ccc2nc(N/C(N)=N/C(=S)Nc3c(C)cccc3C)nc(C)c2c1	16µM*	-19%	21µM*	-22%	-26%	8%
